Only some compounds are listed: those with a hit (about 1.7% of all), similar ones and a draw of the others.
IL1B NFkB pot – enhancers of NFkB p65 translocation in HUVEC – imaging, IL-1B stimulus, high-content imaging, primary screen | activation, % at 2 µM | 94,000 tested, 0.3% active | HUVEC IL-1B NFkB p65 nuclear translocation imaging | AID 819, 2007;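 active = activation above 40%, about the mean plus 3 SD, also judged a hit on visual image review; inconclusive = activation above 40% but not a hit on visual review; inactive = activation not above 40% and no visual hit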;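 note: percent activation is computed from the nuclear over cytoplasmic p65 intensity ratio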
E-sel TNF inh – E-selectin induction blockers in HUVEC – imaging, immunofluorescence, high content, primary screen. HUVEC TNFa-induced E-selectin immunofluorescence. inhibition, % at 2 µM. 120,000 tested, 0.71% active;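 active = inhibition above the batch mean plus 3 SD, and confirmed as a hit on visual image review, cut at about 43% in these data; inconclusive = passes the inhibition cutoff but fails visual image review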
NFkB transloc inh – inhibitors of IL-1B driven NFkB p65 nuclear import, primary screen, imaging, HUVEC, IL-1B stimulus, high-content imaging. HUVEC IL-1B NFkB p65 nuclear translocation imaging. inhibition, % at 2 µM. 94,000 tested, 0.43% active;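 active = inhibition above about 30% together with a positive call from visual inspection of the well image, limit read from the data; inconclusive = inhibition above a set limit but visual check negative; inactive = inhibition not above a set limit, visual check negative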;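 note: nuclear over cytoplasmic p65 intensity ratio measured by imaging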
VCAM1 TNFa inh – inhibitors of TNFa-induced VCAM1 expression, primary screen, imaging, HUVEC, TNFa stimulus, immunofluorescence | HUVEC TNFa-induced VCAM-1 immunofluorescence, high-content imaging | inhibition, % at 2 µM | 95,000 tested, 0.48% active | AID 802, 2007;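 active = inhibition above the batch mean plus 3 SD, with images confirmed as a hit by eye, cut at about 37% in these data; inconclusive = inhibition above that limit but hit not confirmed in images; inactive = inhibition not above that limit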
HUVEC tox IL1B – cytotoxicity in IL-1B stimulated HUVEC, primary screen, cytotoxicity control for IL-1B NFkB translocation project, imaging, Hoechst nuclear count, IL-1B stimulus | HUVEC cell count loss | cell count reduction, % at 2 µM | 94,000 tested, 0.41% active | AID 845, 2007;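 active = cell count reduction more than 3 SD above the screen-wide mean, cut at about 70% in these data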
TNFa cytotox – cytotoxicity in TNFa-stimulated HUVEC, primary screen, cytotoxicity control for VCAM1 expression modulator project, imaging, Hoechst nuclei count; HUVEC TNFalpha-stimulated, Hoechst cell count; cell count reduction, % at 2 µM; 93,000 tested, 0.17% active;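 active = cell count reduction exceeding the screen mean by over 5 SD, scaled to untreated wells per plate, cut at about 78% in these data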;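 note: cells counted after 24 h of TNF alpha exposure following the 1 h pretreatment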
Each line names hits and unclear results; the compound was inactive in the other large screens.

Cc1cc(C)c(OCCCCCNCCO)c(C)c1	IL1B NFkB pot 42
Cc1cccc(-n2nnnc2SCc2csc(-c3ccccc3)n2)c1	TNFa cytotox 88
Cc1ccc(S(=O)(=O)N2CCC(C(=O)NNC(=O)c3cccnc3)CC2)cc1	none (no result: IL1B NFkB pot, NFkB transloc inh, VCAM1 TNFa inh, HUVEC tox IL1B, TNFa cytotox)
CCOc1cc(/C=N/N2CCOCC2)ccc1OCc1ccc(C(=O)OC)o1	none (no result: IL1B NFkB pot, NFkB transloc inh, VCAM1 TNFa inh, HUVEC tox IL1B, TNFa cytotox)
Cc1cccc(N(C)S(=O)(=O)c2ccc3[nH]c(=O)c(=O)[nH]c3c2)c1	HUVEC tox IL1B 73
COc1cccc(-n2c(SC3CCOC3=O)nc3ccccc3c2=O)c1 (stereo not drawn)	E-sel TNF inh 96
O=C(CCc1ccccc1)Nc1ncc2c(n1)CCCC2=O	E-sel TNF inh 72
Cc1ccc(CN2CCN(/N=C/c3cc(Br)cc(Br)c3O)CC2)c(C)c1	none (no result: IL1B NFkB pot, NFkB transloc inh, VCAM1 TNFa inh, HUVEC tox IL1B, TNFa cytotox)
COc1ccc(Nc2nc(C)cc(C)c2C#N)cc1OC	E-sel TNF inh 59
Cc1n[nH]c(=O)nc1NCc1ccccc1	VCAM1 TNFa inh 88.9 (no result: E-sel TNF inh)
O=[N+]([O-])c1cccnc1NCc1cccs1	none (no result: IL1B NFkB pot, NFkB transloc inh, VCAM1 TNFa inh, HUVEC tox IL1B, TNFa cytotox)
CC(c1ccco1)N(C(=O)C12CC3CC(CC(C3)C1)C2)c1ccccn1 (stereo not drawn)	E-sel TNF inh 100
O=C(NNC1CC(=O)N(c2ccc(Br)cc2)C1=O)c1ccccn1 (stereo not drawn)	none (no result: IL1B NFkB pot, NFkB transloc inh, VCAM1 TNFa inh, HUVEC tox IL1B, TNFa cytotox)
CCCOc1ccccc1C1CC(=O)Nc2cc3c(cc21)OCCO3 (stereo not drawn)	VCAM1 TNFa inh 51
O=C(c1ccc(Br)cc1)c1cc([N+](=O)[O-])ccc1N1CCCCC1	VCAM1 TNFa inh 92
CC(C)Cc1nn2c(N)c(/C=C3\C=Nc4ccccc43)c(=O)nc2s1	none (no result: IL1B NFkB pot, NFkB transloc inh, VCAM1 TNFa inh, HUVEC tox IL1B, TNFa cytotox)
COc1ccccc1C1CC(=O)Nc2cc3c(cc21)OCCO3 (stereo not drawn)	none
O=C(NCCCO)c1ccc2[nH]c3c(c2c1)CCCC3	IL1B NFkB pot 83
COc1cc(CC(=O)Nc2ncc(C)s2)cc(OC)c1OC	VCAM1 TNFa inh 51
CCOc1ccc(CN(C)CCc2ccccn2)cc1	none (no result: IL1B NFkB pot, NFkB transloc inh, VCAM1 TNFa inh, HUVEC tox IL1B, TNFa cytotox)
Cn1c(CSc2nc3ccccc3n2C)nc2ccccc21	none
O=C(NC1=NCCS1)c1ccc(Cl)c(S(=O)(=O)N2CCOCC2)c1	none (no result: IL1B NFkB pot, NFkB transloc inh, VCAM1 TNFa inh, HUVEC tox IL1B, TNFa cytotox)
O=C(CC1C(=O)NCCN1C(=O)c1ccc(F)cc1)OCc1ccccc1 (stereo not drawn)	HUVEC tox IL1B 92
CN(C)C(=O)NCc1ccc(S(N)(=O)=O)cc1	HUVEC tox IL1B 87
CCOc1cc(NC(=O)c2ccco2)c(OCC)cc1NC(=O)Cc1cccc(OC)c1	none
CC1CCCC(C)N1C(=O)CSc1nnc(COc2ccccc2)n1-c1ccccc1 (stereo not drawn)	none
Cc1[nH]nc2c1C1(C(=O)N(Cc3ccc(Cl)cc3)c3ccccc31)C(C#N)=C(N)O2 (stereo not drawn)	E-sel TNF inh 100 (no result: TNFa cytotox)
CN(C)c1nc(N(C)C)nc(N(C#N)CCOc2ccccc2)n1	VCAM1 TNFa inh 97
COc1ccc(OC(=O)CCCN2C(=O)c3ccccc3C2=O)cc1	HUVEC tox IL1B 86
N#Cc1cc2c(nc1SCC(=O)N1CCCCC1)CCCC2	VCAM1 TNFa inh 52
N=c1c2c(-c3ccccc3)c(-c3ccccc3)n(Cc3ccco3)c2ncn1Cc1ccco1	none (no result: IL1B NFkB pot, NFkB transloc inh, VCAM1 TNFa inh, HUVEC tox IL1B, TNFa cytotox)
COc1ccc(OC)c(NC(=O)CN2C(=O)NC3(CCOc4ccccc43)C2=O)c1 (stereo not drawn)	none
CCCOc1ccc(C(=O)NCC(c2cccs2)N(C)C)cc1 (stereo not drawn)	E-sel TNF inh 94 (no result: IL1B NFkB pot, NFkB transloc inh, VCAM1 TNFa inh, HUVEC tox IL1B, TNFa cytotox)
O=C(COC(=O)c1cccc(NS(=O)(=O)c2ccc(F)c(F)c2)c1)NC(=O)NC1CCCC1	none (no result: IL1B NFkB pot, NFkB transloc inh, VCAM1 TNFa inh, HUVEC tox IL1B, TNFa cytotox)
COc1cccc(Nc2nc(C)cc(C)c2C#N)c1	none
N=C1c2ccccc2CN1NC(=O)c1cccc(S(=O)(=O)N2CCCC2)c1	none (no result: IL1B NFkB pot, NFkB transloc inh, VCAM1 TNFa inh, HUVEC tox IL1B, TNFa cytotox)
N/C(Cc1cccc2ccccc12)=N\OC(=O)c1ccc2c(c1)OCO2	E-sel TNF inh 83 (no result: IL1B NFkB pot, NFkB transloc inh, VCAM1 TNFa inh, HUVEC tox IL1B, TNFa cytotox)
COc1ccc(-n2c(COc3ccccc3)nnc2SCC(N)=O)cc1	E-sel TNF inh 80.8
COc1ccc(C(C(=O)Nc2ccc(C(C)C)cc2)N(C)C(=O)c2ccc(=O)[nH]c2)cc1 (stereo not drawn)	none (no result: IL1B NFkB pot, NFkB transloc inh, VCAM1 TNFa inh, HUVEC tox IL1B, TNFa cytotox)
CC(=O)c1coc2ccc(OCCN3CCCCC3)cc12	IL1B NFkB pot 43 (no result: E-sel TNF inh)
CCNc1ccc(C(=O)OC(C(=O)NC(N)=O)C(C)C)cc1[N+](=O)[O-] (stereo not drawn)	none (no result: IL1B NFkB pot, NFkB transloc inh, VCAM1 TNFa inh, HUVEC tox IL1B, TNFa cytotox)

High-throughput results from PubChem.
